These results are taken from PubChem BioAssay AID493242 (Broad Institute, 2011).

Results with a measured potency or affinity are listed apart. Active and inactive are the calls of the source. No rule for the calls is given here.

The assay deals with Replicative DNA helicase DnaB (Mycobacterium tuberculosis (strain ATCC 25618 / H37Rv)) (UniProt P9WMR3). As to the kind of experiment: DnaB intein splicing inhibition, Mycobacterium tuberculosis H37Rv, biochemical plate reader, confirmatory dose response (AID 493242).
Replicative DNA helicase DnaB (Mycobacterium tuberculosis (strain ATCC 25618 / H37Rv)), sequence (P9WMR3 whole entry, looked up): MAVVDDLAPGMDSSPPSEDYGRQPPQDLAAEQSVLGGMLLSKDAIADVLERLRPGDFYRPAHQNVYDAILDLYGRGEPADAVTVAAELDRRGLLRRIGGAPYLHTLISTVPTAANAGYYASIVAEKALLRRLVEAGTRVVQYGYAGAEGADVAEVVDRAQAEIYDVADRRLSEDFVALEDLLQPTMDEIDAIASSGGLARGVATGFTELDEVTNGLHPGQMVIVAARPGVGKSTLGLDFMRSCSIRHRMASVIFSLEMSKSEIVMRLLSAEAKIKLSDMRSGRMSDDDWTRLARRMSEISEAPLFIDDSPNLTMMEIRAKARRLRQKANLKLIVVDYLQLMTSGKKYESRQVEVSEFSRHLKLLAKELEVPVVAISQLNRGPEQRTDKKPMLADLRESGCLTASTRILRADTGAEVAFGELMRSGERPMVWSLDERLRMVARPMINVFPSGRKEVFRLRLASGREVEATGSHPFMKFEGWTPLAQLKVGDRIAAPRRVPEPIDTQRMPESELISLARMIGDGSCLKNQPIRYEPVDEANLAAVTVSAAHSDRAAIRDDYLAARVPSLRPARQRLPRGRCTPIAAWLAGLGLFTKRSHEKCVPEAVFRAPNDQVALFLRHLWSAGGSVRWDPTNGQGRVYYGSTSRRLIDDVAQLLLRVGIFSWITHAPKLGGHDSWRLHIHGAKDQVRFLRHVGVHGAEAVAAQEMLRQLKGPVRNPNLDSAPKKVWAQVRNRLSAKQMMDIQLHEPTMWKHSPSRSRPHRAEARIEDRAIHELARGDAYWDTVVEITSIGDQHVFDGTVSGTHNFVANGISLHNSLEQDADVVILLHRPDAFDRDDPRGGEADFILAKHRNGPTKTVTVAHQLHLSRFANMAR

`Nc1cn(-c2ccccc2)nc1-c1ccc(F)cc1`: the molecule was classed as inactive.
